Measured values as given in PubChem BioAssay AID1053143 (Broad Institute, 2014).
The whole screen tested about 3,400 compounds, of which about 120 (3.5%) were called active. Only a sample is shown. Results with a measured potency or affinity are listed apart. A number with no mark means an inactive call. No rule for the calls is given here.

Assay: HepG2 cell cytotoxicity, dose response, cytotoxicity control, ATP luminescence, cherry-pick, activator set 2 (AID 1053143)
Conditions: HepG2 viability, CellTiter-Glo ATP luminescence, 72 h; series mostly up to 26 µM; activity change, negative = cytotoxicity: at the top concentration

SMILES | activity change, negative = cytotoxicity
O=C(NC(=O)c1ccccc1)Nc1ccccc1 | 1.49%
CCCC(=O)Nc1ccc(C#Cc2ccccc2)cc1 | -0.469%
Cc1ccc(NC(=O)c2ccc(OC(=O)c3cc4ccccc4o3)cc2)cc1 | 4.2%
CCOC(=O)C1=C(C)NC(=O)C(C(N)=O)C1c1ccccc1 (stereo not drawn) | -3.34%
O=C(NC1CC1)C1Nc2ccc(OC(F)(F)F)cc2C2C=CCC12 (stereo not drawn) | 29.6%
O=C(Nc1ccc2c(c1)nc1n2CCOC1)c1ccccc1 | -16.9%
COc1cccc(NC(=O)c2cccc(Cl)c2)c1 | -17.7% [at 12 µM]
O=C(Nc1nc2ccccc2[nH]1)c1cccc(Cl)c1 | -18.3%
COc1ccc2cc3cc(C(=O)N4CCCCC4C)oc3nc2c1 (stereo not drawn) | -0.02%
Cc1nn(Cc2ccccc2)c(Cl)c1C(=O)NCCc1ccccc1 | -3.92%
CCCn1cnc2cc(NC(=O)c3cccs3)ccc21 | -9.34%
COc1cccc2oc3cc(C#Cc4ccccn4)ccc3c(=O)c12 | -8.47%
O=c1c2ccccc2oc2cc(C#Cc3ccccn3)ccc12 | -1.68%
O=[N+]([O-])c1cc(Cl)ccc1-c1nc(-c2ccccc2)no1 | -7.06%
Fc1ccc(-c2cn3cc(C(F)(F)F)cc(Cl)c3n2)cc1 | 1.44%
O=C(CCCCn1c(=O)[nH]c2ccsc2c1=O)NCCc1ccccc1 | -18.2%
C[C@@H]1ON(C)[C@H]2C[C@H]3c4cc(-c5cc6ccccc6o5)ccc4CCN3C[C@@H]12 | -0.799%
Cc1occc1C(=O)N/N=C/c1ccc(OCc2ccccc2)cc1 | -26.3% [at 12 µM]
O=C(N/N=C/c1ccc2c(c1)OCO2)c1ccc(Br)o1 | -2.64%
O=C(NN=Cc1ccc2c(c1)OCO2)c1ccccc1 | -0.221%
COc1cccc(/C=N/NC(=O)c2ccoc2C)c1 | -16.8%
O=C(CSc1nnc(-c2ccncc2)o1)Nc1cc(F)ccc1F | -5.14% [at 12 µM]
CN(C)c1ccc(-c2ccccc2)nn1 | -12%
CCc1ccc(NCc2nc3ccccc3c(=O)[nH]2)cc1 | -3.06%
CCC(=O)NC1=C(Nc2ccc(N)cc2)C(=O)c2ccccc2C1=O | -24%

SMILES | activity change, negative = cytotoxicity
COCC(=O)OCc1cc2cccc(C)c2[nH]c1=O | -13.6%
Cc1ccc(N2CC(C(=O)Nc3ccc4c(c3)OCCO4)CC2=O)cc1 (stereo not drawn) | -12.7%
O=C(CN1CCOCC1)Nc1ccc(C2CCCCC2)cc1 | 3.28%
Cc1cc(C(=O)NC2CCCCCCC2)ccc1[N+](=O)[O-] | -3.55%
COc1ccc2nc(-c3ccccc3)[nH]c2c1 | -28.6%
COc1ccc(/C=C/C(=O)c2ccccc2)c(OC)c1 | 4.41%
Cc1cc(NC(=O)c2ccc3nccnc3c2)ccc1Br | -12.6%
Cc1ccc(NC(=O)c2ccc(OCC3CCCO3)cc2)cc1Cl (stereo not drawn) | -31.3%
O=C(NC1=NCCS1)c1ccc(OCC2CCCO2)cc1 (stereo not drawn) | -9.45%
Cc1ccnc(NC(=O)c2ccc(S(=O)(=O)N3CCC(C)CC3)cc2)c1 | -2.07%
COc1cc(Cl)ccc1OCc1cc(C(=O)NC(C)Cc2cnccn2)no1 (stereo not drawn) | -13.1%
Cc1ccc(NC(=O)Nc2cccc(C)n2)c(C)c1 | -16.3%
Oc1cccc(Nc2nc(O)c(/C=C3\C=Nc4ccccc43)s2)c1 | -8.74%
COc1ccc(-c2csc(N(CC3CCCO3)C(=O)c3ccc(C)cc3)n2)cc1 (stereo not drawn) | -14.5%
CC(C)CN1CCC(=O)N(CCSc2ccccc2)CC1 | -0.298%
Clc1ccc(/C=N/Nc2ccccn2)cc1 | 3.24% [at 12 µM]
O=[N+]([O-])c1ccc(NN=Cc2ccc(O)cc2)nc1 | 2.51%
COC(=O)c1sc(-c2ccc(C(C)(C)C)cc2)cc1NC(=O)c1ccccc1C(=O)O | -0.287%
COc1ccc(N2CCN(c3ccc(NC(=O)/C=C\C(=O)O)cc3)CC2)cc1 | -5.11%
CC1CCC(C(C)C)C(=O)/C1=C/c1ccc(N)cc1 (stereo not drawn) | -13.4%
Cn1c(=NN=Cc2ccccc2OCCO)sc2ccccc21 | -17.3%
COc1ccc(-c2cn(Cc3ccc(C(N)=O)cc3)c(-c3ccncc3)n2)cc1 | -26.3%
COc1ncccc1-c1nnn(-c2ccc(C)cc2)n1 | -28.8%
COc1ncccc1-c1nnn(-c2ccccc2)n1 | -15.1%
CCCCn1c(SCC2CCCCO2)nc2cc(S(N)(=O)=O)ccc21 (stereo not drawn) | -22.6%

SMILES | activity change, negative = cytotoxicity
O=C(Cn1nnc2ccccc21)c1ccc(Cl)cc1 | -7.73%
c1ccc(-n2ncc3c(NCCN4CCOCC4)ncnc32)cc1 | -15.4%
Cn1c(=O)c(C(=O)NCC2CCCO2)c(O)c2ccccc21 (stereo not drawn) | -4.84%
COc1ccccc1C(=O)Nc1nnc(SCC(=O)NCC2CCCO2)s1 (stereo not drawn) | -5.08%
CC1(c2ccccn2)Nc2ccccc2-c2nc3ccccc3n21 (stereo not drawn) | -6.75%
NC(=O)c1ccccc1NC(=O)/C=C/c1ccccc1 | 14%
COC(=O)c1c(NC(=O)c2ccc(C)o2)sc2c1CCCCC2 | 19.4%
Cc1cccc(Cc2cnc(NC(=O)c3ccc(C)o3)s2)c1 | -22.4%
O=C(Nc1nccs1)c1ccc(-c2ccc(F)cc2)o1 | -7.12%
Cc1ccc(C(=O)Nc2nc3c(s2)CCCC3)o1 | -19.8%
CCCCN(C(=O)Cc1cccs1)c1nnc(-c2cccnc2)s1 | 1.27%
O=C(NCCc1ccc(Cl)cc1)c1ccc2c(c1)OCO2 | -4.91%
Cc1cccc(OCC(=O)Nc2nccs2)c1C | -2.78%
CC(C)(C)NC(=O)Nc1ccc(Br)cc1 | -21.4%
O=C1c2ccncc2C(=O)N1CNc1ccc(Cl)cc1 | -11.6%
O=C(O)c1ccc(/C=C(\c2nc3ccccc3[nH]2)c2nc3ccccc3s2)cc1 | 12.7%
O=C(Cc1nc2ccccc2[nH]c1=O)c1ccc(Cl)cc1 | 15.3%
CCc1cc(C(=O)COc2ccc(F)cc2)c(O)cc1O | -6.69%
CN(C)c1ccnc2sc(C(=O)c3ccccc3)c(N)c12 | -10.8%
CC1(C)Cc2c(c(N3CCOCC3)nc3sc(C(=O)Nc4ccccc4)c(N)c23)CO1 | -10.1%
CCCCN1CCc2c([nH]c3ccc(C)cc23)C1=O | -7.17%
O=C1CCC(c2ccccc2)c2ccccc21 (stereo not drawn) | -5.58%
Cn1ccc(NC(=O)c2ccc(Cl)cc2Cl)n1 | 9.45%
O=C(Nc1ccc2ccccc2c1)c1ccc(Cl)cc1Cl | -13%
O=C(NCCO)c1ccc2c3n(nc2c1)-c1ccc(Cl)cc1CO3 | -13.4%

SMILES | activity change, negative = cytotoxicity
CN(C)CCN1C(=O)C(=O)/C(=C(/O)c2ccc3c(c2)OCCO3)C1c1ccccn1 (stereo not drawn) | -7.51%
COc1cccc(/C=C/C(=O)NNC(=O)c2ccccc2)c1OC | -12.3%
CSc1nc(Cl)cc(Nc2ccc(O)cc2)n1 | -0.166%
Cc1cccc(NC(=O)c2c(O)c3ccccc3[nH]c2=O)c1 | -15.7%
Cc1cccc(C(=O)OCC(=O)c2c(C)[nH]c3ccccc23)c1O | 0.746%
Nn1c(SCc2c(F)cccc2F)nnc1-c1ccccn1 | -0.861%
O=C(Nc1ccc(NC(=O)c2cccs2)cc1Cl)c1ccco1 | 12.9%
CCC(=O)Nc1ccc(NC(=O)c2ccco2)c(OC)c1 | 67.7%
Cc1cccc(NC(=O)c2ccccn2)c1C | 5.79%
CC1(O)C(c2ccccc2)=Nc2ccccc21 (stereo not drawn) | -24.2%
O=C(c1cc(COc2c(F)cccc2F)on1)N1C[C@H]2CC[C@H]1C2 | -1.5%
Cc1ccc(-n2nc3ccc(N)cc3n2)cc1C | -0.701%
CC(C)c1ccc(-n2nc3ccc(N)cc3n2)cc1 | -17.6%
CC(=O)c1ccc2c(c1)Cc1cc(C(C)=O)ccc1-2 | -12.1%
CC1CCc2sc(C(=O)NC3CCCCC3)cc2C1 (stereo not drawn) | -10.7%
Cc1ccc(/C=N/Nc2nc3ccccc3[nH]2)s1 | -17.2%
C=CCn1cc(/C=N/Nc2nc3ccccc3[nH]2)c2ccccc21 | -43.7%
Cc1ccsc1/C=N/Nc1nc2ccccc2[nH]1 | -6.65%
Fc1ccccc1-c1ccc(/C=N/Nc2nc3ccccc3[nH]2)o1 | -16.3%
C(=C\c1ccccc1)/C=N/Nc1nc2ccccc2[nH]1 | -9.79%
C(=N\Nc1nc2ccccc2[nH]1)/c1cccs1 | 1.51%
C(=N\Nc1nc2ccccc2[nH]1)/c1ccc2c(c1)OCCO2 | -13.2% [at 12 µM]
Clc1nc2ccccc2cc1/C=N/Nc1nc2ccccc2[nH]1 | -7.1%
O=C(COC(=O)CC1CCCC1)Nc1cc2c(cc1Cl)C(=O)c1ccccc1C2=O | -25.4%
O=C(O)CC1=C(Nc2ccccc2)C(=O)N(c2ccccc2)C1c1ccc(Br)cc1 (stereo not drawn) | 21.9%

SMILES | activity change, negative = cytotoxicity
COC(=O)C(C)N1C(=O)S/C(=C/c2cc(C)n(-c3ccccn3)c2C)C1=O (stereo not drawn) | -4.21%
Cc1cccc(-n2ncc3c(NCCCO)ncnc32)c1 | 4.41%
O=C(CCNC(=O)c1ccc(Br)cc1)Nc1ccc(S(=O)(=O)N2CCOCC2)cc1 | -8.39%
C=CCc1c(C)nc2cc(-c3ccccc3)[nH]n2c1=O | -7.02%
Cc1ccc2oc(C(=O)N(C)Cc3ccon3)c(C)c2c1 | -6.74%
C(/C=C/c1ccccn1)=C\c1ccccc1 | -22.6%
COc1ccc2cc3cc(C(=O)N4CCCC(C)C4)oc3nc2c1 (stereo not drawn) | -14%
Cn1c(NC(=O)c2ccccc2F)c(-c2cccs2)c(=O)c2ccccc21 | -4.75%
COc1ccc(N=NC2=C(O)CC(C)(C)CC2=O)cc1 | -13.4%
Cc1cc2nn(-c3ccccc3)nc2cc1NC(=O)c1cccs1 | -10.6%
CCC(=O)Nc1ccc2nn(-c3ccc(F)cc3)nc2c1 | -11.6%
CCC(=O)Nc1cc(C(=O)OCC(=O)c2ccccc2Cl)ccc1C | -11.1%
CC(=O)Nc1cccc(-n2nnc(SCC(=O)c3ccccc3)n2)c1 | -12.8%
CCCC(=O)Nc1ccc2oc(-c3cccnc3)nc2c1 | -9.19%
Cc1ccc(NC(=O)Nc2cccc(C)n2)cc1 | -7.97% [at 6 µM]
O=C(CC(=O)c1ccccc1)Nc1ccccc1 | 0.16%
CC(=O)Nc1cccc(NC(=O)CCCC(=O)O)c1 | -2.64%
O=C(Nc1cc(F)c(Br)cc1F)c1ccc(Cl)cc1 | 4.77%
Cc1cnc(NC(=O)c2ccc3ncsc3c2)s1 | -12.4%
NC(=O)Cc1c[nH]c2cccc(O)c12 | -2.19%
CCn1c(O)c(C#N)c(C)cc1=O | 20.8%
O=C(Nc1ccc(F)cc1F)c1csc(-c2cccs2)n1 | -6.08%
c1csc(-c2nc(N3CCCCC3)no2)c1 | -5.95%
